Source: PubChem
PL synth Enamine: phospholipid synthesis inhibitors, CHO cells, primary screen, ZR-82 cells, Enamine library, screen 3; AID 1347385, 2020; hit rate 0.4% among 20,000; ZR-82 CHO cells, pyrene fatty acid UV survival, CellTiter Blue; peroxisome-deficient CHO-K1 mutant line; plus DGAT-1, DGAT-2 and ACAT inhibitors; calls only at 10 µM;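 active = cell survival signal 2 SD away from solvent-only control wells, confirmed on one or two retests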;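 also: 3 h compound exposure then viability read about one day after UV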
* hit, by the source's call; i = inactive; + = active, no number. Many of the other results were omitted from the sample, so hits are more common in it than they were.

SMILES	PL synth Enamine
CCOC(=O)c1sc(N=Nc2c(O)[nH]c(=S)[nH]c2=O)c(C(=O)OCC)c1C	i
Cn1/c(=N/N=C/c2ccc(OCc3ccccc3)c(OCc3ccccc3)c2)sc2ccccc21	i
O=S(=O)(Nc1ccc2c(c1)CCC2)c1ccc(Br)cc1	+
O=C(CSc1ncnc2sc3c(c12)CCC3)c1ccc(Cl)s1	i
Brc1ccc(/C=N/NC2=Nc3cccc4cccc2c34)cc1	i
CN1/C(=C\C=Nc2ccccc2N)C(C)(C)c2ccccc21	+
O=c1cc(CN2CCN(Cc3ccc(Br)s3)CC2)nc2ccc(Br)cn12	i
COC(=O)c1c(C)[nH]c(C(=O)C(C)OC(=O)CCC(=O)c2cc(C)sc2C)c1C (configuration not stated)	i
Cc1nn(-c2ccccc2)c2c1P(=S)(Nc1ccc([N+](=O)[O-])cc1)/C(=C1/N(C)c3ccccc3C1(C)C)C=N2 (configuration not stated)	i
Cn1c(=O)c2c(ncn2CCCC(=O)NCc2ccco2)n(C)c1=O	i
Oc1[nH]c2ccc(Br)cc2c1N=Nc1ccc(Cl)c(Cl)c1	i
CCN(CC)c1ccc(N=Nc2c(Br)cc([N+](=O)[O-])cc2Br)cc1	i
c1ccc(N=Nc2ccc(-n3nncc3C34CC5CC(CC(C5)C3)C4)cc2)cc1	i
COc1cc(Cl)c(S(=O)(=O)NC2CC(C)(C)NC(C)(C)C2)cc1Cl	i
O=C(N/N=C1\CCSc2ccc(F)cc21)C1COc2ccccc2O1 (configuration not stated)	i
S=C(N=c1sccn1Cc1ccccc1)NC1CC1	i
CN=c1scc(-c2ccc(F)cc2)n1/N=C(\C)c1ccc(O)cc1O	i
Clc1ccccc1/C=N/NC1=Nc2cccc3cccc1c23	i
CCOC(=O)c1c(C)[nH]c(C(=O)O)c1C	i
O=C(NC(=S)Nc1cc(Cl)c(Cl)cc1Cl)C1CC1	i
c1ccc2sc(NN=C3CCCCCC3)nc2c1	i
Cn1cccc1C=C(c1nc2ccccc2s1)c1nc2ccccc2s1	+
FC(F)n1c(-c2ccccc2)c(-c2ccccc2)n(C(F)F)c1=S	+
Cn1cnnc1SCC(=O)N1N=C(c2cccs2)CC1c1cccs1 (configuration not stated)	i
Fc1ccc(NC(=S)Nc2ccc(Cl)c(Cl)c2)cc1Cl	i
SMILES	PL synth Enamine
CN(Cc1ccc2c(c1)OCCO2)S(=O)(=O)c1ccc(C(F)(F)F)cc1	i
CN=c1scc(-c2ccccc2F)n1/N=C/c1ccccc1F	+
O=P(c1ccccc1)(c1ccccc1)C(NS(=O)(=O)c1ccccc1)c1ccc(F)cc1 (configuration not stated)	i
O=C1NC2(Oc3ccccc31)C(=O)Nc1ccccc12 (configuration not stated)	i
CN(C)c1ccc(/C=C/c2ccc3ccccc3[n+]2C)cc1	i
Oc1ccc(Br)cc1/C=N/Nc1c(Cl)cc(Cl)cc1Cl	i
CC(C)N=c1scc(-c2ccc(Cl)c(Cl)c2)n1/N=C/c1ccc2c(c1)OCCO2	i
CCN(CC)P(/C=C1/N(C)c2ccccc2C1(C)C)(=Nc1ccc(C)cc1C)c1ccccc1 (configuration not stated)	+
Cc1occc(=O)c1OS(=O)(=O)c1ccccc1	i
O=[N+]([O-])c1ccc(N/N=C2\CCCCc3ccccc32)cc1	+
COc1ccc(OC)c(N=Nc2c(C)nn(-c3ccccc3)c2N)c1	i
Cc1[nH]c2ccccc2c1C(c1c(C)[nH]c2ccccc12)C(C)C	i
c1csc(-c2nnc(COc3ncnc4sc5c(c34)CCC5)o2)c1	i
CN(C)c1ccc(N=Nc2nn[nH]n2)cc1	i
O=C(O)CN1C(=O)S/C(=C\c2cccs2)C1=O	i
COC(=O)C1(C)CC2(C)CC(C)(C1)C(=O)N(C)C2=O (configuration not stated)	i
CC1(C)C2CC=C(/C=N/NC(N)=S)C1C2 (configuration not stated)	i
FC(F)(F)C(=NCc1ccc(Cl)cc1)NC1(C(Cl)(Cl)Cl)Oc2ccccc2O1	i
Cc1[nH]c2ccccc2c1N=Nc1ccc(F)cc1	+
CCNC(=S)N/N=C/C1=CCC2CC1C2(C)C (configuration not stated)	i
c1ccc2cc(OCc3nc4ccccc4s3)ccc2c1	+
CCCCn1c(=O)[nH]c(=O)c2c1nc(COC(=O)C=C(C)C)n2CC	i
Cc1nn(C)c(C)c1NS(=O)(=O)c1ccc2c(c1)OCCCO2	i
Nc1nc(-c2ccccc2)c(N=Nc2ccc3c(c2)OCCO3)s1	+
COc1ccc(NS(=O)(=O)C2CCS(=O)(=O)C2)cc1 (configuration not stated)	i
SMILES	PL synth Enamine
O=C(CSc1nnc(-c2ccc3c(c2)OCO3)o1)CSc1nnc(-c2ccc3c(c2)OCO3)o1	i
CN1/C(=C\P(=Nc2ccc([N+](=O)[O-])cc2)(c2ccccc2)c2ccccc2)C(C)(C)c2ccccc21	i
Clc1ccccc1NN=C1c2ccccc2-c2ccccc21	i
C=CCSc1n[nH]c2nc3ccccc3n12	i
O=C(CSc1nnc(-c2cccs2)n1C1CC1)c1ccc(Cl)s1	i
CCNC(=S)N/N=C(\C)c1cccs1	i
Cc1cc(Sc2nc(N)ncc2[N+](=O)[O-])ncn1	i
Cc1nn(-c2ccccc2)c(N)c1N=Nc1ccccc1OC(F)F	+
CN=c1scc(-c2ccc(OC(F)F)cc2)n1/N=C/c1cc(OC)c(O)c(OC)c1	i
C/C(=N\N=c1/sc2ccccc2n1C)c1ccc(-c2ccccc2)cc1	i
O=C(O)CCC(=O)N1N=C2/C(=C/c3ccco3)CCCC2C1c1ccco1 (configuration not stated)	i
O=[N+]([O-])c1cccc(-n2nncc2C23CC4CC(CC(C4)C2)C3)c1	i
CC1CCc2sc(C(=O)NNC(=O)CC34CC5CC(CC(C5)C3)C4)cc2C1 (configuration not stated)	i
CCOP(=O)(OCC)c1nc(-c2cccc3ccccc23)oc1NCc1ccc2c(c1)OCO2	i
Cc1ccc(-c2nnc(N/N=C/c3c(-c4ccccc4)nc4ccccn34)c3ccccc23)cc1C	+
O=P1(N(Cc2ccccc2)Cc2ccccc2)C=C(c2ccccc2)SC(c2ccccc2)=C1	i
O=c1c2cc([N+](=O)[O-])ccc2oc2ccc([N+](=O)[O-])cc12	i
CC1C/C(=N\NC(=S)NC2CCCCC2)CC(C)(C)C1 (configuration not stated)	+
c1ccc(N=Nc2c3[nH]c4ccccc4nc-3c3ccccc23)cc1	+
Cc1ncsc1CCOC(=O)CC1C2CC3CC(C2)CC1C3 (configuration not stated)	i
